The results in this text go back to PubChem BioAssay.

Assay [1] has as its system Plasmodium falciparum Sir2 (PF13_0152, Sir2A). The assay can be described thus: pfSir2 binders on small-molecule microarrays, primary screen, biochemical, small-molecule microarray, 635 nm fluorescence (AID 1098).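 Also: score merges spot fluorescence intensity with its signal-to-noise ratio.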 The following applies: small-molecule microarray binding, fluorescence 635 nm; higher = more signal.
The nature of assay [2]: small-molecule microarray binders of probe aDKK1, primary screen, biochemical, biotinylated probe, 635/667 nm fluorescence (AID 1099).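 Also: score merges 667nm spot fluorescence with signal to noise across triplicate slides; reference of the scale not given here.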 Particulars: higher = more signal.
A short description of assay [3]: small-molecule microarray binders of probe aCHRDL2, primary screen, biochemical, biotinylated probe, 635/667 nm fluorescence (AID 1100). The following applies: higher = more signal.
The nature of assay [4]: splicing luciferase reporter signal modulators, primary screen, spliceosome inhibition project, cell-based, HEK293, splice +/- reporter (AID 1101).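 Also: HEK293 cells carrying a splicing-competent luciferase reporter gene; test concentration not given here.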 Particulars: luminescence, 24 h, higher = more signal, called active from +8 up or from −8 down. A general note: A reporter such as luciferase makes a cellular process visible.
The target in assay [5] is Fibroblast growth factor 10 (Homo sapiens) (UniProt O15520). The assay can be described thus: FGF10 binders on small-molecule microarrays, primary screen, biochemical, small-molecule microarray, 635 nm fluorescence (AID 1102). Particulars: FGF10 binding, fluorescence 635 nm, higher = more signal.
For assay [6], the system named is glycogen synthase kinase-3 (GSK3A per assay name; protocol says GSK3B). The assay can be described thus: GSK3 binders on small-molecule microarrays, primary screen, biochemical, small-molecule microarray, 635 nm fluorescence, GSK3A (AID 1103). Also: the record names both GSK3A and GSK3B. Particulars: small-molecule microarray binding, fluorescence 635 nm; higher = more signal.
The target of assay [7] is Epidermal growth factor receptor (Homo sapiens) (UniProt P00533). The experiment in a line: EGFR binders on small-molecule microarrays, primary screen, biochemical, small-molecule microarray, 635 nm fluorescence (AID 1104).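 Also: score merges 667 nm emission intensity with spot signal to noise over triplicate slides.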 Particulars: EGFR binding, higher = more signal.
In assay [8] the target is Follistatin-related protein 3 (Homo sapiens) (UniProt O95633). The experiment in a line: FSTL3 binders on small-molecule microarrays, primary screen, biochemical, small-molecule microarray, 635 nm fluorescence (AID 1105).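 Also: score merges emission near 667 nm and signal to noise per printed spot across three slides.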 The following applies: FSTL3 binding, higher = more signal.
Assay [9] concerns the target Dickkopf-related protein 1 (Homo sapiens) (UniProt O94907). The experiment in a line: DKK1 binders on small-molecule microarrays, primary screen, biochemical, small-molecule microarray, 635 nm fluorescence scan (AID 1106).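 Also: score merges emission near 667 nm with signal to noise over three replicate slides.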 Particulars: DKK1 binding, higher = more signal.
Assay [10] has as its system Inhibin beta A chain (activin A). The experiment in a line: INHBA (activin A) binders on microarrays, primary screen, biochemical, small-molecule microarray, 635 nm fluorescence scan (AID 1107).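 Also: mouse activin A protein probed at 4.33 µg/mL on printed slides; score merges bound-protein fluorescence near 667 nm with spot signal-to-noise.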 The following applies: small-molecule microarray binding, higher = more signal.

Activity calls are given as the source filed them.

Fibroblast growth factor 10 (Homo sapiens), sequence (O15520 whole entry, looked up): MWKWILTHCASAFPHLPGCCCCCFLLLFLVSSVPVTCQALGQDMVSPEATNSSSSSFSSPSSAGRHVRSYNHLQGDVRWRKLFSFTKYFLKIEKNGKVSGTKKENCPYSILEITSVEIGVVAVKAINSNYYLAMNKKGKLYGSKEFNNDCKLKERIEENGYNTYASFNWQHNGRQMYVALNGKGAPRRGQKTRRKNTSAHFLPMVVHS
Follistatin-related protein 3 (Homo sapiens), sequence (O95633 whole entry, looked up): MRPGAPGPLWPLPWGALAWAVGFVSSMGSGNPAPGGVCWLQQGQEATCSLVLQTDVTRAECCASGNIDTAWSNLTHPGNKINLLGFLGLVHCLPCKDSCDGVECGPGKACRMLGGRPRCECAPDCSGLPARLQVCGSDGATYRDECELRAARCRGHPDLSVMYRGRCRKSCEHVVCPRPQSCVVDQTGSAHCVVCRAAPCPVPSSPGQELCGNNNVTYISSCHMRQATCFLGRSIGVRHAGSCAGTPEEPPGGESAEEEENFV
Epidermal growth factor receptor (Homo sapiens), sequence (P00533 whole entry, looked up): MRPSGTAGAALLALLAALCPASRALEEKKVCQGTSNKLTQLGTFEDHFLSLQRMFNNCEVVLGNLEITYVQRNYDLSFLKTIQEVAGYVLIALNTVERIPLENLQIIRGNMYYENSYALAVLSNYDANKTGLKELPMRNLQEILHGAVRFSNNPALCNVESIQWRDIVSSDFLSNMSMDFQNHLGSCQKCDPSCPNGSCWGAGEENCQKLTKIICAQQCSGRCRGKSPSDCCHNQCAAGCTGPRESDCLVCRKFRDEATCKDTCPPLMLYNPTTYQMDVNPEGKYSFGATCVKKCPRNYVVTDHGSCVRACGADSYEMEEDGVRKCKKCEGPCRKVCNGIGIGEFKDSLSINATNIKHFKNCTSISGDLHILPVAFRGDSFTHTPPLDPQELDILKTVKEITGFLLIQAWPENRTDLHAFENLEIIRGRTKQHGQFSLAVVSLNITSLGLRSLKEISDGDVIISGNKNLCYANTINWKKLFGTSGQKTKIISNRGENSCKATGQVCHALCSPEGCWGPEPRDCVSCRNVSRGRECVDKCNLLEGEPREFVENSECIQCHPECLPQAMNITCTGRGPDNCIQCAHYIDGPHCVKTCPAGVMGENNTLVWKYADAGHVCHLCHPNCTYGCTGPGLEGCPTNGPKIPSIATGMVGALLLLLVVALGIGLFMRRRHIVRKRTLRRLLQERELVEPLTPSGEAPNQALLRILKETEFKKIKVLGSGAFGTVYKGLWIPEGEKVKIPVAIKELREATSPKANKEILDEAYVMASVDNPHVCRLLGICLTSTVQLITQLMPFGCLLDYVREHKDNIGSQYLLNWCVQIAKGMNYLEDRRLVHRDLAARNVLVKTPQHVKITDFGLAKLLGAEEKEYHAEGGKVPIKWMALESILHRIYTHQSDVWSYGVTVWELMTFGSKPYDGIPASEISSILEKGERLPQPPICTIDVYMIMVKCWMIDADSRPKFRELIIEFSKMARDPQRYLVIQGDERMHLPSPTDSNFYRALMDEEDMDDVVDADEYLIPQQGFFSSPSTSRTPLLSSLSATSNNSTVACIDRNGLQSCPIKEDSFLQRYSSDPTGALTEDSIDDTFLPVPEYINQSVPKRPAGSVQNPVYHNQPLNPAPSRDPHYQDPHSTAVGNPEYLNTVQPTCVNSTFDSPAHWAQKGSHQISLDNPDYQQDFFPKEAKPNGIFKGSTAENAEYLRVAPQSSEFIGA
Dickkopf-related protein 1 (Homo sapiens), sequence (O94907 whole entry, looked up): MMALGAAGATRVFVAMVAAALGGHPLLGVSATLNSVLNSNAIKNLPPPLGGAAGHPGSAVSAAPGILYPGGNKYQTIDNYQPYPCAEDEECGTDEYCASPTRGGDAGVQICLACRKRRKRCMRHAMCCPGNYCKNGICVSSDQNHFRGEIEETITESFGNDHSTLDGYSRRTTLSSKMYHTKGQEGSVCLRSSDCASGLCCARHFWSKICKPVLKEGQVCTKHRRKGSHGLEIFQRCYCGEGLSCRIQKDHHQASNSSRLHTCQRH

For the compound `O=C(N1CCOCC1)[C@@]1(CCS(=O)(=O)c2ccccc2)COC(c2ccc(OCCCO)cc2)=N1`, the composite z-score in [1] was 0.495; in assay [2], 0.0641; in [3], 0.691; in [5], 0.94; in [6], 0.443; in assay [7], -0.935. Besides, the composite z-score in [8] is -0.827; in [9], -0.899; in [10], -0.704. In assay [4], the z-score is 0.122 (inactive).
Regarding `CC(C)c1ccc(NN2C(C(O)c3cccs3)C=CC3C(=O)N(c4ccccc4)C(=O)C32)cc1` (stereo not given), the composite z-score in assay [1] amounted to 1.02; in assay [2] it was 0.0558; in assay [3], 0.928; in assay [5], 0.461; in assay [6], 1.31; in assay [7], 0.156. Besides, the composite z-score is 1.21 in assay [8], -0.054 in assay [9] and 0.975 in assay [10]. Moreover, the z-score in assay [4] was 0.356 (inactive).
For `COCCCNC(=O)[C@@]1(Cc2ccccc2I)c2ccccc2C(=O)N(Cc2ccccc2Cl)[C@H]1c1ccc(CO)cc1`, the composite z-score in assay [1] was 0.506; in [2], 0.0418; in assay [3], -0.261; in assay [5], -0.0568; in assay [6], 0.575; in assay [7] it was -0.0316. For the same compound, the composite z-score in assay [8] was found to be 0.3; in [9] it was 0.186; in assay [10], 0.712. Further, in [4], the z-score is -0.964 (inactive).
For `CCOC(=O)C1=CC[C@@H](c2ccccc2)N(S(=O)(=O)c2ccc(C)cc2)[C@H]1C=C(C)C`, the composite z-score in [1] came to 0.625; in assay [2], 0.367; in assay [3] it was 0.688; in assay [5], 1.02; in [6] it was 0.604; in assay [7], 1.01. Besides, the values for the composite z-score in assay [8], in [9] and in assay [10] were 1.38, 0.226 and 1.11, respectively. Moreover, in [4], the z-score is -0.925 (inactive).
On to `C=CCOc1ccc([C@@H]2CC=C(C(=O)OCC)[C@H](c3cccc(Br)c3)N2S(=O)(=O)c2ccc(C)cc2)cc1`, for which the composite z-score is 0.251 in assay [1]; 0.735 in [2]; 1.04 in [3]; 0.248 in assay [5]; -1.11 in assay [6]; -0.0936 in [7]. For the same compound, the composite z-score in [8] came out at 0.167; in [9], 0.644; in [10], 1.46. In addition, in assay [4], the z-score was -0.776 (inactive).
As for `NC(=O)NCC#Cc1ccc2c(c1)[C@]1(C(=O)N2)[C@H](c2ccc(O)cc2)N2[C@H](c3ccccc3)[C@H](c3ccccc3)OC(=O)[C@H]2[C@@H]1C(N)=O`, the composite z-score is 0.855 in [1]; 0.431 in assay [2]; 0.55 in assay [3]; -0.0652 in assay [5]; -1.08 in [6]; -0.341 in assay [7]. The composite z-score in [8] is -0.934; in [9], -0.343; in [10], 0.286. The z-score in assay [4] was -0.278 (inactive).
For `COCCCNC(=O)[C@@]1(Cc2ccccc2N=[N+]=[N-])N=C(c2ccc(OCCCO)cc2)O[C@H]1c1ccccc1CN=[N+]=[N-]`, the composite z-score in [1] came to 0.953; in assay [2], 1.19; in [3] it was 1.18; in assay [5], 1.43; in assay [6] it was 1.21; in assay [7] it was 0.0402. The composite z-score in assay [8] was 0.511; in assay [9], -0.338; in assay [10] it was 1.21. Moreover, in [4], the z-score is -0.456 (inactive).
With `COCCOC(=O)N1C(=O)[C@@]2(c3cc(C#CCNC(N)=O)ccc31)[C@H](C(N)=O)[C@H]1C(=O)O[C@H](c3ccccc3)[C@H](c3ccccc3)N1[C@@H]2c1ccc(OCCO)cc1`, the composite z-score in assay [1] was 1.05; in [2], 0.0301; in assay [3] it was 0.721; in [5], 0.535; in [6] it was 0.737; in assay [7], 0.793. Also, the composite z-score in assay [8] stood at 1.45; in [9], 0.825; in assay [10], 1.35. Moreover, in assay [4], the z-score is 0.731 (inactive).
